Screening data: PubChem BioAssay, several laboratories
This is a sample that favours compounds with a hit; in the whole collection about 3.3% have one here.
UHRF1 MBD2 ctr = blocks human UHRF1 binding to methylated DNA. inhibition, % at 4.4 µM. AID 687016. UHRF1 binding to methylated oligo, TR-FRET. actives 0.75% (n = 370,000). Q96T88; in the data active = inhibition above about 21%;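 note: UHRF1 SRA domain binding a hemimethylated CpG hairpin DNA probe; 0% = median of test compound wells and 100% = reference inhibitor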
MBD2 DNA inh = inhibitors of human MBD2 binding to methylated oligonucleotide | inhibition, % at 4.4 µM | Q9UBB5 | actives 0.31% (n = 370,000) | TR-FRET | AID 686964; in the data active = inhibition above about 13%
Target sequence (Q9UBB5 whole entry, looked up): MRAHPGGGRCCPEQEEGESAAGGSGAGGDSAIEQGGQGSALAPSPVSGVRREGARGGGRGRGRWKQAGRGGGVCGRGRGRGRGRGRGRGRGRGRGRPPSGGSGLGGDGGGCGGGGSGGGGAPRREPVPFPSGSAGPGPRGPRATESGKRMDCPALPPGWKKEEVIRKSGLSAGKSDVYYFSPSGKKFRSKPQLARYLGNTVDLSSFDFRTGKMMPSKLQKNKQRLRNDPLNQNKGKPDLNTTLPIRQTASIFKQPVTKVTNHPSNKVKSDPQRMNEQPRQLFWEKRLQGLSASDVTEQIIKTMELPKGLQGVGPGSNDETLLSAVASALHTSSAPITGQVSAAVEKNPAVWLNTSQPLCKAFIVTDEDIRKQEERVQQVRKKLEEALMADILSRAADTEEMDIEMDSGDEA
PRMT1 inh = PRMT1 (human) inhibition, primary screen; inhibition, % at 2.79 µM; recombinant PRMT1, activity-based probe fluorescence polarization; Q99873; AID 652257; actives 1.3% (n = 370,000);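 active = inhibition above about 21% made by adding two undisclosed values, limit read from the data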
M18AAP inhibitor = PfM18AAP enzyme inhibition. recombinant PfM18AAP, H-Glu-NHMec fluorogenic cleavage. actives 1.2% (n = 290,000). inhibition, % at 7.35 µM. AID 1822;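 active = inhibition above the campaign mean inhibition over all tested compounds plus 3 SD, cut at about 28% in these data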;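 note: 0% = plate median of test compound wells and 100% = 2 mM ZnCl2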
PfG6PD inh = PfG6PD (Plasmodium falciparum) enzyme inhibition; PfGluPho enzyme, NADPH resazurin-diaphorase fluorescence; inhibition, % at 20 µM; actives 0.78% (n = 350,000);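 active = inhibition reaching at least a set limit at 20 µM in the primary screen, cut at about 59% in these data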;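 note: 0% = DMSO wells with substrate and 100% = DMSO wells lacking glucose-6-phosphate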
PRMT1 inh conf = PRMT1 (human) inhibition, FP confirmation | AID 687036 | actives 42% (n = 3,300) | shares compounds with PRMT1 inh | inhibition, % at 2.79 µM | recombinant His-PRMT1, activity-based probe fluorescence polarization;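 active = mean inhibition across replicates above the hit cutoff derived for the earlier primary screen, cut at about 22% in these data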
The depositor's hits bear a star; · = no result given.

SMILES | UHRF1 MBD2 ctr | MBD2 DNA inh | PRMT1 inh | M18AAP inhibitor | PfG6PD inh | PRMT1 inh conf
O=C(N[C@H](Cc1ccccc1)C(=O)NCc1ccc(OC(F)(F)F)cc1)[C@H]1O[C@@H](n2ccc(=O)[nH]c2=O)[C@H](O)[C@@H]1O | 2.1 | 4.4 | 0.9 | · | · | ·
COCCCNC(=O)C[C@@H]1C[C@@]2(C(=O)OC)CCCCC=C2N(Cc2ccc(Cl)cc2Cl)C1=O | -1.2 | -0.6 | -0.3 | · | · | ·
O=C(Nc1nnc(SCc2ccc(F)cc2)s1)C1CC(=O)N(Cc2ccccc2)C1 (stereo not drawn) | -4.0 | -1.7 | -2.3 | 2.8 | -24.7 | ·
O=C(CC[C@H]1O[C@@H](n2cnc3c(NC(=O)c4ccccc4)ncnc32)[C@H](O)[C@@H]1O)NCC(c1ccccc1)c1ccccc1 | 0.0 | 1.4 | -2.2 | · | · | ·
COC(=O)[C@]12C[C@H](CC(=O)NCc3ccc(OC)c(OC)c3)C(=O)N(CCc3ccc(OC)c(OC)c3)C1=C[C@H](C(C)C)O[C@@H]2C1CC1 | 1.3 | 3.0 | 0.9 | · | · | ·
CCOc1ccc(C(=O)Nn2cnnc2)cc1 | 6.2 | 2.2 | -0.8 | 21.7 | 11.2 | ·
O=C(NC(Cc1ccccc1)C(=O)O)/C(=C/c1ccco1)NC(=O)c1cccc(Br)c1 (stereo not drawn) | 1.6 | -2.6 | 24.9* | 7.9 | -7.0 | 6.8
O=C(O)C(=Cc1ccncc1)c1cccc2ccccc12 | -0.5 | 3.2 | -1.8 | · | -12.3 | ·
Cc1c(C(=O)O)cccc1-c1ccc(/C=C2/NC(=O)N(c3ccccc3)C2=O)o1 | 3.9 | -1.3 | 11.3 | 12.6 | -12.2 | ·
Cc1cccc(NC(=O)c2cc(-c3ccco3)nc3ccccc23)n1 | -2.0 | -0.3 | 35.4* | -31.7 | 3.7 | 8.6
Nc1ccc(Oc2ccc(F)cc2)nc1 | -4.7 | 4.9 | 26.1* | 5.5 | 10.5 | -2.5
CC(=O)NS(=O)(=O)c1ccc(NC(=O)/C=C/c2ccco2)cc1 | 28.5* | 2.9 | 37.2* | 0.1 | -10.8 | 24.1*
COc1ccc(OC)c(NC(=O)CSc2nncc3ccc(OC)c(OC)c23)c1 | 3.4 | 2.0 | 55.5* | 6.0 | 8.4 | 3.7
O=C(CC(SCCO)c1ccc2c(c1)OCO2)c1ccco1 (stereo not drawn) | -2.3 | -5.3 | 39.2* | 7.6 | 0.3 | 44.3*
CN(Cc1ccccc1)C(=O)OCc1cn(Cc2c(F)cccc2F)nn1 | -1.2 | -2.5 | -0.2 | · | · | ·
COC(=O)c1c(C)[nH]c(C(=O)C(C)OC(=O)c2cnc(C)cn2)c1C (stereo not drawn) | 2.4 | -0.4 | -0.5 | · | -3.4 | ·
COc1ccccc1CNC(=O)COC(=O)c1cc(C)nc2ccccc12 | -0.1 | 3.0 | 1.4 | · | 13.9 | ·
CN(C)c1ccc(/C=N\NC(=S)SCN2C(=O)C3CCC(C)(C2=O)C3(C)C)cc1 (stereo not drawn) | -2.4 | -3.4 | 43.5* | -7.0 | 8.2 | 8.4
O=C1C=CC(=O)N1c1ccc(O)cc1 | -1.4 | 3.7 | 89.5* | -14.8 | 22.1 | 92.1*
COC(=O)CN1C(=O)[C@@H]2[C@H](C1=O)[C@@H]1CC(C(=O)OC)=C[C@@H](C(=O)OC)[C@@H]3C1=C(C(=O)[C@@]3(C)NC(=O)c1ccccc1)[C@@H]2C | -0.1 | -5.2 | 2.9 | · | -4.3 | ·
COc1ccc(NC(=O)c2cc(-c3ccco3)nc3ccccc23)cc1 | -0.4 | -3.0 | 3.6 | · | 1.9 | ·
COc1ccc(N2C(=O)CC(NC34CC5CC(CC(C5)C3)C4)C2=O)c(OC)c1 (stereo not drawn) | 1.8 | -2.8 | 89.1* | -24.4 | 0.3 | 3.8
NNC(=O)c1csc(Cc2c(Cl)sc3ccc(Cl)cc23)n1 | -0.1 | 2.1 | -2.3 | 5.3 | -27.6 | ·
Cc1ccc(C(=O)CCS(=O)(=O)c2ccc(F)cc2)cc1 | -1.8 | 1.9 | 28.8* | -53.2 | 12.8 | 26.5*
N#CCc1c(C#N)c(N)nc(N2CCOCC2)c1C#N | -1.2 | -2.6 | 38.3* | · | 2.1 | -1.8
SMILES | UHRF1 MBD2 ctr | MBD2 DNA inh | PRMT1 inh | M18AAP inhibitor | PfG6PD inh | PRMT1 inh conf
COc1cccc(/C=N/Nc2c(Cl)cncc2Cl)c1O | -1.0 | -0.4 | -6.8 | -3.0 | 7.3 | ·
O=C(N/N=C/c1ccccc1C(=O)O)c1cccc(S(=O)(=O)Nc2cc(Cl)ccc2Cl)c1 | -0.6 | 0.0 | 2.3 | -7.9 | -20.3 | ·
CC1CCc2c(sc(NC(=O)CCCn3cnc([N+](=O)[O-])n3)c2C(N)=O)C1 (stereo not drawn) | -1.4 | -1.8 | -2.3 | 6.2 | -9.8 | ·
COc1ccc(N2C(=O)CC(SCCc3nc4ccccc4[nH]3)C2=O)cc1 (stereo not drawn) | 0.3 | -0.8 | 26.3* | -6.3 | -3.7 | -1.7
Fc1ccc(F)c(C2=NNC(=NCC3CCCO3)SC2)c1 (stereo not drawn) | -5.3 | -11.0 | 37.6* | 15.5 | 15.2 | 9.7
COC(=O)c1cc2c(c3c4ccccc4n(S(=O)(=O)c4ccc(OC)cc4)c13)C(=O)N(Cc1ccccc1OC)C2 | 0.6 | 1.8 | 2.4 | · | · | ·
CCN1C(=O)/C(=C/c2ccc(C)o2)N(C)C1=S | 1.6 | 4.0 | 45.1* | 9.9 | 52.5 | 0.8
Cc1nc2ccccn2c1P(=O)(c1ccccc1)c1ccccc1 | 2.4 | 5.2 | -2.2 | · | · | ·
CN(C)c1cccc(/C=C2\CC3(OC(=O)c4cccc(F)c4)CCCN2C3)c1 (stereo not drawn) | -2.6 | 2.6 | -0.8 | · | · | ·
C=CCNc1nnc(SC2CC(=O)N(c3ccc(OC)cc3)C2=O)s1 (stereo not drawn) | 0.4 | -3.1 | 83.5* | -12.6 | 5.1 | 72.2*
CCNC(=S)Nc1cc(-c2ccc(Cl)cc2)[nH]n1 | -1.9 | -2.5 | 43.6* | -6.1 | 23.8 | 28.6*
COc1ccc(Br)cc1C1CC(=O)N2CN(Cc3ccccc3)CSC2=C1C#N (stereo not drawn) | -0.4 | -2.8 | 25.0* | 21.9 | 71.5* | 20.1
Cc1ccc(/C=C2/NC(=O)N(Cc3ccccc3F)C2=O)o1 | -1.7 | -3.4 | 82.9* | 10.4 | 3.9 | 10.2
CC(=O)Nc1ccc(SC[C@H](CC(C)C)N2CCN(CCc3ccccc3)CCC2=O)cc1 | 2.7 | -0.5 | 40.2* | · | -12.1 | 40.2*
Cc1ccc(C(=O)CSc2nnc(-c3ccccn3)n2-c2ccccc2)cc1 | 0.4 | 1.1 | 5.1 | · | · | ·
Cc1ccc(NC(=O)CSc2nnc(-c3ccco3)c(-c3ccco3)n2)cc1 | 7.9 | -0.2 | 37.4* | -2.2 | 45.8 | 77.3*
CN(CC(=O)Nc1ccc(F)cc1)C(=O)C1CCCC1 | -0.9 | 1.8 | -2.7 | · | -3.3 | ·
O=C(NCc1ccc(C(=O)N2CCOCC2)cc1)c1cccc(Br)c1 | -1.4 | 1.6 | -1.2 | · | · | ·
O=C(O)c1ccc2ncsc2c1 | 2.7 | 0.1 | 24.9* | 62.4* | 4.2 | 13.4
O=C(COC(=O)c1ccc2ncsc2c1)Nc1cccc(Cl)c1 | 2.3 | 2.8 | 33.1* | · | 56.1 | 1.6
COc1ccc(CCN(Cc2cccs2)S(=O)(=O)c2ccc(F)cc2)cc1OC | 0.6 | -1.4 | -6.2 | · | · | ·
CC(C)Cn1c(N)c(C(=O)CSc2ncccn2)c(=O)n(C)c1=O | 2.3 | 6.3 | 58.1* | · | -4.5 | 3.7
CCC[C@@H](/C=C/C(=O)OC(C)(C)C)Sc1ccc(OC)cc1 | -0.5 | 1.5 | 3.3 | · | · | ·
